According to PubChem BioAssay AID1851 (National Center for Advancing Translational Sciences (NCATS), 2009):
Out of some 16,000 compounds screened, about 4,000 (25%) were called active. About 26% were inconclusive and are not listed. Not all results are given here. Unmarked numbers belong to inactive results. The call rests on the fitted dose curve; in most records, active means well fitted curve in the direction sought with a large enough effect; inconclusive means small, poorly fitted or top-dose-only effect, or effect the other way; inactive means no such curve, though single readings can be large or run the other way.

These compounds were tested against Cytochrome P450 2C9 (Homo sapiens) (UniProt P11712) (assay: Cytochrome panel assay with activity outcomes). Details: recombinant CYP, pro-luciferin dealkylation, luminescence, p450-cyp2c9; series mostly up to 57.1 µM.
Chain of Cytochrome P450 2C9 (Homo sapiens) (P11712 whole entry, looked up): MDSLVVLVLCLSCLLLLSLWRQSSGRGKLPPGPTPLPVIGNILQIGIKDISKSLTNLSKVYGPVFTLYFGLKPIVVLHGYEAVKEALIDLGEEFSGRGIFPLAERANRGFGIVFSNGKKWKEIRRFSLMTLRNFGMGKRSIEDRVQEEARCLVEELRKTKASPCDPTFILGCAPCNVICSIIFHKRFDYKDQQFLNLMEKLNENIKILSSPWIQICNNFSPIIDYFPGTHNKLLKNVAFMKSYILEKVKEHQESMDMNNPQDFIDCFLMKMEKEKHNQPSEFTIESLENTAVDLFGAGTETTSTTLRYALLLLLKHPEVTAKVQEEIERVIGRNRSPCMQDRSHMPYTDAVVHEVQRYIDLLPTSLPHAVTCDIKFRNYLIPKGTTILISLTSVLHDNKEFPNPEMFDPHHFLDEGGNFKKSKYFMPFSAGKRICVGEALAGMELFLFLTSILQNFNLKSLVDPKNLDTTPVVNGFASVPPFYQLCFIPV
On the % scale 0 is the no-effect control and ±100 the full control effect.

SMILES	AC50	activity, negative = inhibition
O=C(c1ccco1)N1CCC2(CCCN(Cc3ccccc3)C2)CC1	inactive	
CN(C)c1ncc2nc(-c3ccc(Cl)cc3)c(=O)n(C[C@H]3CCCO3)c2n1	inactive	
Cc1[nH]n2c(=O)c3c(nc2c1-c1cccc2ccccc12)CCC3	5.62 µM (active)	
CC(=O)NCCNc1ncnc2ccc(-c3ccccc3C)cc12		-0.544% [at 2.29 µM]
CC1Cc2ccccc2N1Cc1nc2cc(C(F)(F)F)ccc2c(=O)[nH]1 (centres undefined)	5.01 µM (active)	
c1ccc(/C(=N/Nc2nc3ccccc3s2)c2ccccn2)cc1		-23.7% [at 11.4 µM]
CC(C)(C)NC[C@H](O)COc1cccc2c1CCCC2=O	inactive	
c1ccc(SC(Sc2ccccc2)c2ccc3c(c2)OCO3)cc1	3.16 µM (active)	
Cc1ccccc1-c1cncnc1NCc1cccs1		0.654% [at 2.29 µM]
Cc1c(C(=O)O)nc(/C=C\C(=O)O)[nH]c1=O		-11.9% [at 11.4 µM]
NC(=O)Nc1n[nH]c(-c2ccccc2)n1		-4.69% [at 11.4 µM]
CN(C)C(=O)c1ccc(-c2ccc3ncnc(NCCN4CCOCC4)c3c2)cc1		1.81% [at 2.29 µM]
COCCNc1nc(-c2c(C)noc2C)nc2ccccc12		15% [at 2.29 µM]
NC(=O)N[C@H]1NC(=O)NC1=O	inactive	
O=C(Nc1ccccc1C(=O)Nc1ccc2c(c1)OCO2)c1ccco1	1.41 µM (active)	
CCN1CC=C2C(C#N)=C(N)C(C#N)(C#N)[C@H](c3ccoc3)[C@H]2C1	inactive	
C[n+]1cc(-c2ccccc2)n2c1CCCCC2	inactive	
FC(F)(F)c1ccccc1-c1cc(NCc2ccccc2)ncn1		1.84% [at 2.29 µM]
Cc1noc(C)c1COc1ccc(C(=O)NCC2CCCO2)cc1 (centres undefined)	inactive	
O=C(NC(=S)NNC(=O)c1cccs1)c1ccco1	15.8 µM (active)	
O=[N+]([O-])c1ccccc1N/N=C/c1c[nH]c2ccccc12	7.94 µM (active)	
CCN=C(N)CSS(=O)(=O)O		-1.49% [at 11.4 µM]
CC(C)(CNC(=O)c1ccc([N+](=O)[O-])c(Cl)c1)CNC(=O)c1ccc([N+](=O)[O-])c(Cl)c1	0.891 µM (active)	

SMILES	AC50	activity, negative = inhibition
N#Cc1cccc(NC(=O)N2CCCC3(CCN(C(=O)c4ccco4)CC3)C2)c1	3.98 µM (active)	
COc1ccc(-n2c(=O)c(CCc3ccccc3)nc3cnc(N(C)C)nc32)cc1	inactive	
C1CCC(N=C(NC23CC4CC(CC(C4)C2)C3)N2CCOCC2)CC1	inactive	
CC[C@H](NC(=O)c1c(C)c(-c2ccccc2)nc2ccccc12)c1ccccc1	inactive	
Cn1ncc2c(Nc3cccc(C(=O)O)c3)ncnc21	inactive	
Cc1sc2nc(SCC(=O)C(C)(C)C)n(Cc3ccco3)c(=O)c2c1C	1.58 µM (active)	
N[C@H](C(=O)O)[C@@H]1C[C@@H]1C(=O)O	inactive	
C=C(NC(=O)C(=C)NC(=O)c1csc(C2=N[C@@H]3c4csc(n4)[C@@H]4NC(=O)c5csc(n5)[C@@H]([C@](C)(O)[C@H](C)O)NC(=O)[C@@H]5CSC(=N5)/C(=C/C)NC(=O)[C@@H]([C@H](C)O)NC(=O)c5csc(n5)[C@]3(CC2)NC(=O)[C@@H](C)NC(=O)C(=C)NC(=O)[C@@H](C)NC(=O)[C@@H]([C@@H](C)CC)N[C@H]2C=Cc3c([C@H](C)O)cc(nc3[C@@H]2O)C(=O)O[C@H]4C)n1)C(N)=O	inactive	
NC(N)=NC(N)=Nc1ccccc1	inactive	
Cc1ccc(COc2ccc(Br)cc2/C=N/O)cc1	2.82 µM (active)	
CC(C)(C)c1[nH]nc2c1C(c1ccc(OC(=O)c3ccco3)cc1)C(C#N)=C(N)O2 (centres undefined)	4.47 µM (active)	
O=C(N/N=C/C=C/c1ccccc1)c1cc2c(ccc3ccccc32)o1	inactive	
O=C(c1ccco1)N1CCC[C@@]2(CCN(c3cccc(-c4ccccc4)c3)C2)C1	5.01 µM (active)	
COc1ccc(NC(=O)COC(=O)c2c3c(nc4ccccc24)CCCC3)cc1	7.08 µM (active)	
CCS(=O)(=O)N1CCC(C(=O)NCCCOC)CC1	inactive	
COc1ccccc1N1CCN(CCCCNS(=O)(=O)c2cccc3c(N(C)C)cccc23)CC1	inactive	
CCc1cc2c(=O)n(-c3ccccc3)c(=S)[nH]c2s1	14.1 µM (active)	
CN1CCC2(CC1)C1CN(C)CC=C1C(C#N)=C(N)C2(C#N)C#N (centres undefined)	inactive	
C=CCOc1ccc(CNC(C)(C)CO)cc1OC	inactive	
O=C(c1cnccn1)N1CCC2(CC1)CCN(C(c1ccccc1)c1ccccc1)CC2	inactive	
O=C(Nc1ncc(Cc2ccccc2)s1)C1COc2ccccc2O1 (centres undefined)	6.31 µM (active)	
COCC(=O)N/N=C/c1ccc(Sc2nc3ccccc3s2)o1	inactive	
CN1CCN(c2ncc3nc(-c4ccc(Cl)cc4)c(=O)n(CCC#N)c3n2)CC1	inactive	

SMILES	AC50	activity, negative = inhibition
CN1CC[C@@]2(CCCN(C(=O)c3cc(C(F)(F)F)cc(C(F)(F)F)c3)C2)C1	inactive	
O=S(=O)(O)c1nc2ccccc2n1Cc1ccccc1	25.1 µM (active)	
Oc1ccc(Cl)cc1C=Nc1cnc2ccccc2c1		1.22% [at 11.4 µM]
CCCNC(=O)OC[C@@H]1O[C@H](CCO/N=C(\C)CCN2CCCc3nc(C)c(C)cc32)C=C[C@@H]1Oc1ccc(OC)cc1		-26.6% [at 11.4 µM]
Nc1ccn([C@H]2O[C@H](CO)[C@@H]3[O][Sn]([c]4ccccc4)([c]4ccccc4)[O][C@H]32)c(=O)n1		24.8% [at 11.4 µM]
O=C(O)C12CC3(C(=O)O)CC(C(=O)O)(CC(C(=O)O)(C1)C3=O)C2=O		-3.16% [at 11.4 µM]
CCN(C(=O)c1cnc(N2CCN(c3ncccn3)CC2)c2ccccc12)c1cccc(Cl)c1	3.16 µM (active)	
CC[N+](C)(C)c1cccc(O)c1	inactive	
NC(=O)C1(N2CCCCC2)CCN(C(=O)c2cccn3c(=O)c4cc(Cl)ccc4nc23)CC1	3.98 µM (active)	
CNCC[C@H](Oc1ccccc1OC)c1ccccc1	inactive	
CC1CCC(=NNC(=O)Cc2ccccc2)CC1 (centres undefined)	inactive	
COc1ccc(CC(=O)O/N=C(\N)Cc2ccc(OC)cc2)cc1	inactive	
CC(C)CN1CC[C@@]2(CCCN(C(=O)c3csnn3)C2)C1	inactive	
COc1ccc(C2c3c(ncn(CCN4CCOCC4)c3=N)Oc3ccc4ccccc4c32)cc1OC (centres undefined)	8.91 µM (active)	
Cc1ccc(NC(=O)CCC(=O)NNC(=O)c2cccs2)c(C)c1	inactive	
CS(=O)(=O)N1CCC2(CC1)CN(Cc1cc(C(F)(F)F)cc(C(F)(F)F)c1)C2	inactive	
CCOc1ccc(Cl)cc1CNCCNCCO	inactive	
NCCCNCCCCNCCCN	inactive	
CC(=O)Nc1c(C(=O)N2CCOCC2)cnn1-c1ccc(C)c(C)c1	inactive	
O=C(O)c1cc2cc(Cc3cccnc3)ccc2o1	inactive	
CCOc1cccc(/C(O)=C2/C(=O)C(=O)N(Cc3cccnc3)C2c2ccco2)c1 (centres undefined)	1.58 µM (active)	
NCCS(=O)O	inactive	
CCC(Sc1nc(C)cc(=O)[nH]1)C(=O)Nc1nc2c(s1)CCCC2 (centres undefined)	7.94 µM (active)	
